Only some compounds are listed: those with a hit (about 3.7% of all), similar ones and a draw of the others.
ATXN2 expr inh: ATXN2 expression inhibition; AID 1745845; 360,000 tested, 0.72% active; HEK-293 ATXN2-luciferase reporter, luminescence, 24 h; Potency, µM (doses to about 57 µM), for the others: at the top dose activity change, negative = inhibition, most hits filed as inhibitors; further: on the % scale 0 is the no-effect control and ±100 the full control effect; nearly all actives have a fitted effect of over 55% in size
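qHTS (up to 57 uM final) was run with 24 h compound exposure of reporter cells at 37 °C. Each well was multiplexed: SteadyGlo luminescence measured ATXN2-luciferase expression after a fluorogenic Gly-Phe-AFC viability readout (25 uM final).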
GLP1R inv ag: GLP-1 receptor (human) inverse agonism; P43220; HEK293 GLP-1R CRE-luciferase, luminescence, 24 h; GLP-1R form is constitutively active; Potency, µM (series often up to 38.3 µM), without a hit: top-dose activity change, negative = inhibition, hits mostly inhibitors; 410,000 tested, 1.6% active; AID 624417; further: on the % scale 0 is the no-effect control and ±100 the full control effect; nearly all actives have a fitted effect of over 55% in size
Target sequence (P43220 whole entry, looked up): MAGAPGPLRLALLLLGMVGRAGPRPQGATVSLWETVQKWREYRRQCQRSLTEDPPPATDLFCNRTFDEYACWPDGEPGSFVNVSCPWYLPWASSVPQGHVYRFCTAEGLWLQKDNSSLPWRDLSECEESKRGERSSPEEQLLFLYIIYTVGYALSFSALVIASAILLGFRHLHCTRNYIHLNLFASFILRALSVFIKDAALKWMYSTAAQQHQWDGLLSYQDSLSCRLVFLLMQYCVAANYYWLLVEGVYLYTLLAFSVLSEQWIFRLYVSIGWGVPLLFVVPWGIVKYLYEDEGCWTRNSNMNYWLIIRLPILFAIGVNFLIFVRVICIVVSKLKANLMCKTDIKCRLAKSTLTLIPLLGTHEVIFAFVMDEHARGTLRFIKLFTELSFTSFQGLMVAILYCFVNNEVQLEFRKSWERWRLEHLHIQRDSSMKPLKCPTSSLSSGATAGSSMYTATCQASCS
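HEK293 cells stably co-expressing a cAMP-responsive luciferase reporter and constitutively active GLP-1R were seeded, incubated 12 h, then exposed to compounds for 24 h at 37 C. Luminescence was read 12 min after detection reagent; inverse agonists lower signal.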
S2 tox: cell viability loss in ATXN counter-screen; 400,000 tested, 0.49% active; S2 cells (HEK-293 line with an ATXN2-luciferase reporter) viability, CellTiter-Fluor protease fluorescence, 24 h; AID 651635; Potency, µM (highest dose often 56.7 µM), most hits filed as cytotoxic; further: nearly all actives have a fitted effect of over 40% in size
TGFb inhibitor: inhibitors of TGF-b signaling. 410,000 tested, 1.2% active. Potency, µM (highest dose often 46.1 µM), for inactives: at the highest dose activity, negative = inhibition, usual class: inhibitors. AID 588855. HepG2 CAGA-GFP TGF-b/SMAD3 reporter, GFP fluorescence, 18 h; TGF-beta stimulated, 500 pg/mL final; further: on the % scale 0 is the no-effect control and ±100 the full control effect; nearly all actives have a fitted effect of over 65% in size
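Per well, imaged GFP fluorescence of HEPG2 CAGA-GFP cells gives the signal; cells get compound, then TGF-beta (500 pg/mL final), 18 h at 37 degrees C; %Activity versus -TGF-beta and +DMSO controls.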
GLP-1R agonist: GLP-1 receptor (human) agonism; 380,000 tested, 0.007% active; Potency, µM (series often up to 45.6 µM), without a hit: at the top dose activation, usual class: activators; HEK293 GLP-1R CRE-luciferase, luminescence, 4-6 h; cells express a hypersensitive GLP-1R form; further: % of control where 0% means no effect
HepG2 tox: kills HepG2 cells in TGF-b inhibitor counter-screen; HepG2 CAGA-GFP viability, ATP luminescence, 18 h; Potency, µM (top dose mostly 46.1 µM), inactives show at the highest dose activity change, negative = cytotoxicity, hits mostly cytotoxic; 410,000 tested, 0.76% active; AID 588856
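CellTiter-Glo luminescence gave cytotoxicity after 18 hours at 37 degrees C. The cells were HepG2 CAGA-GFP in 1% FBS DMEM, stimulated with 500 pg/mL TGF-beta after compound addition. %Activity was normalised to no-cell wells (complete cell-killing) and DMSO (no toxicity), and curves were fitted and classified.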
An asterisk follows results filed as active. The call rests on the fitted dose curve; in most records, active means well fitted curve in the direction sought with a large enough effect; inconclusive means small, poorly fitted or top-dose-only effect, or another doubt; inactive means no such curve, though single readings can be large; an effect the other way counts as inactive or inconclusive. Potency means the concentration at half of the fitted maximal effect.

Results for COCC(=O)Nc1cc(C(=O)N2CCCC(C(C)=O)C2)cc2nc(-c3ccccc3)n(C)c12 (stereo not given) ?
S2 tox: inactive

What do the screens show for `Cc1cc(C)c(Cn2c(C(O)c3ccccc3)nc3ccccc32)c(C)c1` (stereo not given)?
ATXN2 expr inh: inconclusive; GLP1R inv ag: inconclusive; S2 tox: inconclusive; TGFb inhibitor: 16µM*; HepG2 tox: -39%

Results for CCc1ccc(OCCNC(=O)c2ccccc2SCc2ccccc2)cc1 ?
ATXN2 expr inh: 21%; GLP1R inv ag: 7.1µM*; S2 tox: inactive; TGFb inhibitor: inconclusive; GLP-1R agonist: -2%; HepG2 tox: -52%

What do the screens show for `CSc1ccc(CCNC(=O)CCc2nnc3ccc(N4CCOCC4)nn23)cc1`?
ATXN2 expr inh: 1%; GLP1R inv ag: 10%; S2 tox: inactive; TGFb inhibitor: -2%; GLP-1R agonist: 4%; HepG2 tox: -16%

How did c1ccc(-n2ncc3c(NC4CCCCCC4)ncnc32)cc1 do in these assays?
ATXN2 expr inh: 46%; GLP1R inv ag: 5.6µM*; S2 tox: inactive; TGFb inhibitor: -16%; GLP-1R agonist: 11%; HepG2 tox: -24%

How did COc1ccc(Cn2ccc3nc(C)c(C(=O)N4CCN(c5cc(C)ccc5C)CC4)cc3c2=O)cc1 do in these assays?
ATXN2 expr inh: inconclusive; GLP1R inv ag: inconclusive; S2 tox: inconclusive; TGFb inhibitor: 16µM*; HepG2 tox: -20%

What do the screens show for `CCOC(=O)c1sc(NC(=O)CSc2n[nH]c(-c3ccncc3)n2)c(C#N)c1C`?
ATXN2 expr inh: -10%; GLP1R inv ag: 6%; S2 tox: inactive; TGFb inhibitor: inconclusive; GLP-1R agonist: -1%; HepG2 tox: -41%

Results for Cc1ccc(C(=O)c2ccccc2C(=O)OCC(=O)Nc2ccc(SC(F)F)cc2)cc1 ?
ATXN2 expr inh: -19%; GLP1R inv ag: 8.9µM*; S2 tox: inconclusive; TGFb inhibitor: inconclusive; GLP-1R agonist: -7%; HepG2 tox: -8%

What do the screens show for `COc1ccc(OC)c(-c2nc(C(=O)NC3CCN(Cc4ccccc4)CC3)cc3c2[nH]c2ccccc23)c1`?
ATXN2 expr inh: 7%; GLP1R inv ag: 10µM*; S2 tox: inactive; TGFb inhibitor: 2%; GLP-1R agonist: 11%; HepG2 tox: -16%

Results for CN(C)c1nc(Cc2ccc(NC(=O)c3ccc(C(F)(F)F)cc3)cc2)nc(N(C)C)c1CC(=O)O ?
ATXN2 expr inh: 2%

How did CCOC(=O)N1CCN(C(=O)c2ccc3c(c2)N(Cc2ccccc2)CCS3)CC1 do in these assays?
ATXN2 expr inh: -9%; GLP1R inv ag: -6%; S2 tox: inactive; TGFb inhibitor: -3%; GLP-1R agonist: 1%; HepG2 tox: 3%

How did CC1CCCC/C1=N\Nc1ccc(S(N)(=O)=O)cc1[N+](=O)[O-] (stereo not given) do in these assays?
ATXN2 expr inh: 3%; GLP1R inv ag: 19%; S2 tox: inactive; TGFb inhibitor: 11%; GLP-1R agonist: 1%; HepG2 tox: 2%

What do the screens show for `CCc1ccc(NC(=O)CO/N=C(\C)c2cc3ccccc3o2)cc1`?
ATXN2 expr inh: -14%; GLP1R inv ag: 11µM*; S2 tox: inactive; TGFb inhibitor: -3%; GLP-1R agonist: 15%; HepG2 tox: -8%

Results for CC1(C(=O)NCc2ccccc2)Cc2c(-c3ccc(C(N)=O)cc3)ccnc2O1 (stereo not given) ?
ATXN2 expr inh: 0%; GLP1R inv ag: 6.3µM*; S2 tox: inactive; TGFb inhibitor: 24%; GLP-1R agonist: 20%; HepG2 tox: -3%

Results for O=C(Nc1nc2c(s1)CCCC2)c1cccs1 ?
ATXN2 expr inh: 24%; GLP1R inv ag: 10µM*; S2 tox: inactive; TGFb inhibitor: -3%; GLP-1R agonist: -8%; HepG2 tox: 10µM*

How did CC(C)Oc1ccc(CNC(=O)CCCN2C(=O)c3cccnc3Oc3ccc(Cl)cc32)cc1 do in these assays?
GLP1R inv ag: -15%; TGFb inhibitor: -1%; HepG2 tox: 2%

What do the screens show for `CCOC(=O)N1CCc2c(sc3c2c(=O)n(Cc2ccccc2)c(=O)n3CC(=O)Nc2ccc(C)c(C)c2)C1`?
GLP1R inv ag: 9%; TGFb inhibitor: 6%; HepG2 tox: -3%

Results for COC(=O)/C=C1\OCc2cc(OC)c(OCc3ccccc3)cc21 ?
GLP1R inv ag: 3%

How did CN(Cc1ccccc1)C(=O)CC(c1ccccc1)c1cc(Cl)ccc1O (stereo not given) do in these assays?
ATXN2 expr inh: -36%; GLP1R inv ag: inconclusive; S2 tox: inactive; TGFb inhibitor: 16µM*; GLP-1R agonist: -4%; HepG2 tox: -100%

What do the screens show for `Cc1sc2ccccc2[n+]1CCCCBr`?
TGFb inhibitor: inconclusive; HepG2 tox: -21%

How did Fc1ccc(-c2nc3ccc(Br)cn3c2Cc2cccc(F)c2)cc1 do in these assays?
ATXN2 expr inh: 44%; GLP1R inv ag: inconclusive; S2 tox: inactive; TGFb inhibitor: 13µM*; GLP-1R agonist: 8%; HepG2 tox: -33%

What do the screens show for `CC/C(=N\NC(N)=O)c1ccc(OC(F)F)cc1`?
ATXN2 expr inh: -3%; GLP1R inv ag: 14%; S2 tox: inactive; TGFb inhibitor: 14%; GLP-1R agonist: 8%; HepG2 tox: 2%

Results for O=C(NCC1CCN(Cc2ccc(F)cc2)CC1)C1CCCN(c2ncnc3c2nc2n3CCCCC2)C1 (stereo not given) ?
GLP1R inv ag: inconclusive; S2 tox: inconclusive; TGFb inhibitor: 13µM*; GLP-1R agonist: 0%; HepG2 tox: -52%

Results for CCCCCc1nc2sc3c(c2c(=O)n1NC(=O)c1ccc([N+](=O)[O-])cc1)CC(C)(C)OC3 ?
ATXN2 expr inh: inconclusive; GLP1R inv ag: 10µM*; S2 tox: inconclusive; TGFb inhibitor: inconclusive; GLP-1R agonist: 1%; HepG2 tox: -3%

Results for O=C(c1n[nH]c2c1CCCC2)N1CCC(n2c(C3CCCO3)nc3ccccc32)CC1 (stereo not given) ?
S2 tox: inactive

Results for COc1ccccc1-n1ncc2c(=O)[nH]c(SCC(=O)Nc3ccc(Cl)cc3)nc21 ?
GLP1R inv ag: -2%; TGFb inhibitor: 5%; HepG2 tox: 1%

Results for O=C(CSc1ccc2nc(-c3ccccc3)cn2n1)Nc1ccccc1 ?
ATXN2 expr inh: 15%; GLP1R inv ag: -26%; S2 tox: inactive; TGFb inhibitor: 0%; GLP-1R agonist: 1%; HepG2 tox: -8%

Source: PubChem (National Center for Advancing Translational Sciences (NCATS))
